From the supplement of paper PMC8728848
This is one part of a sample in which the strongest signals are shown more often than they occur.

Tests used:
Test in all cases: glycan array binding signal (z-score within array); higher = stronger binding
Conditions in all cases: glycan notation: IUPAC condensed, linker removed
[1] = target: Gal(b1-4)GlcNAc(b1-3)Gal(b1-4)GlcNAc(b1-2)Man(a1-3)[Gal(b1-4)GlcNAc(b1-3)Gal(b1-4)GlcNAc(b1-2)Man(a1-6)]Man(b1-4)GlcNAc(b1-4)GlcNAc
Summary of the method: (§1)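 Negative Z-scores can be read as non-binding. The Z-score is calculated within each array and then averaged across arrays of one protein sequence at different concentrations or buffers and across linkers. Arrays, 3228 in all, were curated from the Consortium for Functional Glycomics database and kept only where the protein sequence was available.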

[2] = target: Gal(b1-4)GlcNAc(b1-3)Gal(b1-4)GlcNAc(b1-2)Man(a1-3)[Gal(b1-4)GlcNAc(b1-3)Gal(b1-4)GlcNAc(b1-2)Man(a1-6)]Man(b1-4)GlcNAc(b1-4)[Fuc(a1-6)]GlcNAc
Summary of the method: as §1

[3] = target: Gal(b1-4)GlcNAc(b1-3)Gal(b1-4)GlcNAc(b1-2)[Gal(b1-4)GlcNAc(b1-3)Gal(b1-4)GlcNAc(b1-6)]Man(a1-6)[Gal(b1-4)GlcNAc(b1-3)Gal(b1-4)GlcNAc(b1-2)Man(a1-3)]Man(b1-4)GlcNAc(b1-4)[Fuc(a1-6)]GlcNAc
Summary of the method: as §1

[4] = target: Gal(b1-4)GlcNAc(b1-3)Gal(b1-4)GlcNAc(b1-3)Gal(b1-4)GlcNAc(b1-2)Man(a1-3)[Gal(b1-4)GlcNAc(b1-3)Gal(b1-4)GlcNAc(b1-3)Gal(b1-4)GlcNAc(b1-2)Man(a1-6)]Man(b1-4)GlcNAc(b1-4)GlcNAc
Summary of the method: as §1

[5] = target: Gal(b1-4)GlcNAc(b1-3)Gal(b1-4)GlcNAc(b1-3)Gal(b1-4)GlcNAc(b1-2)[Gal(b1-4)GlcNAc(b1-3)Gal(b1-4)GlcNAc(b1-3)Gal(b1-4)GlcNAc(b1-6)]Man(a1-6)[Gal(b1-4)GlcNAc(b1-3)Gal(b1-4)GlcNAc(b1-3)Gal(b1-4)GlcNAc(b1-2)Man(a1-3)]Man(b1-4)GlcNAc(b1-4)[Fuc(a1-6)]GlcNAc
Summary of the method: as §1

[6] = target: Gal(b1-4)GlcNAc(b1-3)Gal(b1-4)GlcNAc(b1-3)[Gal(b1-4)GlcNAc(b1-3)Gal(b1-4)GlcNAc(b1-6)]GalNAc
Summary of the method: as §1

[7] = target: Gal(b1-4)GlcNAc(b1-3)Gal(b1-4)GlcNAc(b1-6)[Gal(b1-3)]GalNAc
Summary of the method: as §1

Gal6S(b1-4)GlcNAc6S = target: Gal6S(b1-4)GlcNAc6S
Summary of the method: as §1

[8] = target: GlcNAc(b1-2)Man(a1-3)[GlcNAc(b1-2)Man(a1-6)]Man(b1-4)GlcNAc(b1-4)[Fuc(a1-6)]GlcNAc
Summary of the method: as §1

[9] = target: GlcNAc(b1-3)Gal(b1-4)GlcNAc(b1-2)Man(a1-3)[GlcNAc(b1-3)Gal(b1-4)GlcNAc(b1-2)Man(a1-6)]Man(b1-4)GlcNAc(b1-4)GlcNAc
Summary of the method: as §1

[10] = target: GlcNAc(b1-3)Gal(b1-4)GlcNAc(b1-3)Gal(b1-4)GlcNAc(b1-2)Man(a1-3)[GlcNAc(b1-3)Gal(b1-4)GlcNAc(b1-3)Gal(b1-4)GlcNAc(b1-2)Man(a1-6)]Man(b1-4)GlcNAc(b1-4)GlcNAc
Summary of the method: as §1

[11] = target: GlcNAc(b1-3)Gal(b1-4)GlcNAc(b1-3)Gal(b1-4)GlcNAc(b1-2)Man(a1-3)[GlcNAc(b1-3)Gal(b1-4)GlcNAc(b1-3)Gal(b1-4)GlcNAc(b1-2)Man(a1-6)]Man(b1-4)GlcNAc(b1-4)[Fuc(a1-6)]GlcNAc
Summary of the method: as §1

[12] = target: GlcNAc(b1-3)Gal(b1-4)GlcNAc(b1-3)Gal(b1-4)GlcNAc(b1-2)[GlcNAc(b1-3)Gal(b1-4)GlcNAc(b1-3)Gal(b1-4)GlcNAc(b1-6)]Man(a1-6)[GlcNAc(b1-3)Gal(b1-4)GlcNAc(b1-3)Gal(b1-4)GlcNAc(b1-2)Man(a1-3)]Man(b1-4)GlcNAc(b1-4)[Fuc(a1-6)]GlcNAc
Summary of the method: as §1

[13] = target: Man(a1-2)Man(a1-6)[Man(a1-3)]Man(a1-6)[Man(a1-2)Man(a1-2)Man(a1-3)]Man
Summary of the method: as §1

[14] = target: Neu5Ac(a2-3)Gal(b1-3)GalNAc(b1-4)[Neu5Ac(a2-8)Neu5Ac(a2-3)]Gal(b1-4)Glc
Summary of the method: as §1

[15] = target: Neu5Ac(a2-3)Gal(b1-3)GlcNAc6S
Summary of the method: as §1

[16] = target: Neu5Ac(a2-3)Gal(b1-3)]Neu5Ac(a2-3)Gal(b1-4)]GlcNAc
Summary of the method: as §1

[17] = target: Neu5Ac(a2-3)Gal(b1-4)GlcNAc(b1-6)[Gal(b1-3)]GalNAc
Summary of the method: as §1

[18] = target: Neu5Ac(a2-6)GalNAc(b1-4)GlcNAc
Summary of the method: as §1

[19] = target: Neu5Ac(b2-6)Gal(b1-4)GlcNAc
Summary of the method: as §1

Neu5Ac(b2-6)GalNAc = target: Neu5Ac(b2-6)GalNAc
Summary of the method: as §1

[20] = target: Neu5Gc(a2-3)Gal(b1-4)GlcNAc(b1-3)Gal(b1-4)GlcNAc(b1-2)Man(a1-3)[Neu5Gc(a2-3)Gal(b1-4)GlcNAc(b1-3)Gal(b1-4)GlcNAc(b1-2)Man(a1-6)]Man(b1-4)GlcNAc(b1-4)GlcNAc
Summary of the method: as §1

[21] = target: Neu5Gc(a2-8)Neu5Gc(a2-3)Gal(b1-4)GlcNAc
Summary of the method: as §1

B1: InvD YPIII (Yersinia pseudotuberculosis), B1JSC0 (protein)
chain: MIKYFSFFKKPEPIVGILPNRQSHHILPTHIRRVAWGTLLLQLFIPLSVSFSPAIAAMKASKADTMVSYSSTEPYVLGSGETVAMVAKKYGITVDELKKINIYRTFSRPFTALTTGDEIDIPRKASPFSVDNNKDNRLSVENTLAGHAVAGATALSNGDVAKSGERMVRSAASNEFNNSAQQWLSQFGTARVQLNINDDFHLDGSAADVLIPLYDNEKSILFTQLGARNKDSRNTVNMGAGVRTFQGNWMYGANTFFDNDLTGKNRRIGVGAEAWTDYLKLSANNYFGITDWHQSRDFIDYNERPANGYDLRAEAYLPSYPQLGGKAMYEKYRGDDVALFGKDNRQKNPHAITAGVNYTPIPLVTIGAEHRAGKGGQNDSNINFQLNYRLGETWQSHIDPSAVAASRTLAGSRYDLVERNNHIVLDYQKQNLVRLSLPDSLAGDPFSQLSVTAQVTATHGLERIDWQSAELMAAGGVLKQTSKNGLEITLPEYQMNRTGGNSYILNAIAYDTQGNASSQASMLITVNAQKINIANSTLVAVPINIEANNSDTSVVTLTLKDDNNIPVTGQDVTFLSPLGTLSAMTDSGNGVYTATLTAGTVSGTTAVSSNINGSALDMTPATVTLNGNSGELSITHSMLVAAPVNIEANGSDTSVVTLTLRDSNNNPVTGQTVTFAGTLGTLGAVTEGSSGVYTATLTAGIMVGTSSITASVNSTALGVTPATVTLNGDSGNLSTTNSTLVAAPVNIEANSSDTSVVTLTLRDNNNNPVTGQTVVFTSTLGTLGNVTEQASGVYTATLTAGTVSGVASLSVSVGGNALGVTPATVTLNGDSGNLSTTNSTLVAAPVNIEANSSDTSVVTLTLRDNNNNPVTGQTVNFAGTLGTLGTVSEGSSGVYTTTLTAGTVAGVASLSVNVGGNALGVTPATVTLNGNSGNLSATNSTLVAAPVNIEANSSDTSVVTLTLRDNNNNPVTGQTVAFTSTLGTLGNVTEQASGVYTATLTAGTVSGVASLSVSVNSNALGVTPATVTLNGDSGNLSTTNSTLVAAPVNIEANSSDTSVVTLTLRDNNNNPVTGQTVAFTSTLGTLGNVTEQASGLYTATLTAGTVSGVASLSVNVGGNALGVTPATVTLNGDSGNLSATNSTLVAAPVNIEANSSDTSVVTLTLRDNNNNPVTGQTVAFTSTLGTLGNVTEQASGLYTATLTAGTVSGVASLSVNVGGTALGVTPATVTLNGDSGNLSTTNSTLVAAPVNIEANSSDTSVVTLTLRDNNNNPVTGQTVAFTSTLGTLGNVTEQASGLYTATLTAGTVSGVASLSVSVNSTALGVTPATVTLNGDSGNLSTTNSTLVAAPVNIEANSSDTSVVTLTLRDNNNNPVTGQTVAFTSTLGTLGNVTEQASGVYTATLTAGTVAGVASLSVNVGGNALGVTPATVTLNGDSGNLSTTNSTLVAAPVNIEANSSDTSVVTLTLRDNNNNPVTGQTVAFTSTLGTLGNVTEQASGVYTATLTAGTVSGVASLSVSVGSSALGVTPATVTLNGDSGNLSTTNSTLVAAPVNIEANNSDTSVVTLTLRDNNNNPVTGQTVAFTSTLGTLGNVTEQASGVYTATLTAGTVSGVASLSVSVNSNALGVTPATVTLNGDSGNLSTTNSTLVAAPVNIEANSSDTSVVTLTLRDNNNNPVTGQTVVFTSTLGTLGNVTEQASGLYTATLTAGTVSGVASLSVSVGGNALGVTGNITLAPGALDAARSILAVNKPSINADDRIGSTITFTAQDAQGNAITGLDIAFMTDLENSQIMTLVDHNDGTYTANINGTQTGIANIAVQSSGATIAGLAATMVTITPGAWNTTQATPVMTVALPITTCQSSSGVYKRYYIGIVTHELYDNYGNEISGILTYNLGAGRYTTVTSQNSSVSGSNGLTRRSNSPVSHFILTSDAYTSQAACYAERIANVNVTITVTAITDDFKTSAVNKVFILGTGSN
glycan array binding signal (z-score) [1]: 10.1
glycan array binding signal (z-score) [2]: 2.01
glycan array binding signal (z-score) [3]: 1.88
glycan array binding signal (z-score) [4]: 1.59
glycan array binding signal (z-score) [5]: 1.62
glycan array binding signal (z-score) [6]: 1.71
glycan array binding signal (z-score) [7]: 1.51
glycan array binding signal (z-score) (Gal6S(b1-4)GlcNAc6S): -0.131
glycan array binding signal (z-score) [8]: 0.422
glycan array binding signal (z-score) [9]: -0.006
glycan array binding signal (z-score) [10]: 5.11
glycan array binding signal (z-score) [11]: 2.68
glycan array binding signal (z-score) [12]: 4.27
glycan array binding signal (z-score) [13]: -0.216
glycan array binding signal (z-score) [14]: -0.165
glycan array binding signal (z-score) [15]: -0.22
glycan array binding signal (z-score) [16]: 0.034
glycan array binding signal (z-score) [17]: 0.162
glycan array binding signal (z-score) [18]: -0.312
glycan array binding signal (z-score) [19]: -0.095
glycan array binding signal (z-score) (Neu5Ac(b2-6)GalNAc): 0.163
glycan array binding signal (z-score) [20]: 0.122
glycan array binding signal (z-score) [21]: -0.373
